# Assay results reported in publication PMC7862700, “An all-to-all approach to the identification of sequence-specific readers for epigenetic DNA modifications on cytosine”.
# Columns and labels:
# Experiment in all cases: DAPPL (digital affinity profiling via proximity ligation, sequencing); 10 mM Tris-HCl pH 7.5, 50 mM NaCl, 1 mM DTT, 4% glycerol, room temperature, 30 min; GST-TFs on glutathione beads, 16-mer random dsDNA library, 0.1% formaldehyde crosslink after washing; high values mean tight binding
# FEV = molecular target: T1, FEV (Homo sapiens, UniProt Q99581 1-238); conditions: protein: recombinant; tags: N-terminal GST; dsDNA, one strand shown
# T1 sequence: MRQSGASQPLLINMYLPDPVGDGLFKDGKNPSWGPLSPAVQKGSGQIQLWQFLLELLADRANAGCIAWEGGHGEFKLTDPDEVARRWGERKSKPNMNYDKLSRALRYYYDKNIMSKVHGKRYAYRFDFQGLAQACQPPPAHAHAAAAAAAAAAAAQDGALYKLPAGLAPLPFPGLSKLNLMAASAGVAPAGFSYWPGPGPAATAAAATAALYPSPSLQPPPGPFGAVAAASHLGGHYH
# How it was run: (§1)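 After expression in yeast as GST fusions, human transcription factors were bound to glutathione beads, DNA-barcoded and mixed with a tag-only sample. The pools were incubated with 200 nmole of a 16-mer random double-stranded DNA library in Tris/NaCl/DTT/glycerol buffer (30 min, room temperature), washed and crosslinked with 0.1% formaldehyde. Proximity ligation with BsaI/T4 ligase ran for 1 h at 37 °C, before PCR amplification and sequencing on an Illumina NextSeq500. Binding signal is a hexamer's read frequency for a factor divided by its frequency for the tag-only sample.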
# ETV5 = ETV5 (Homo sapiens, UniProt P41161 1-510); conditions: protein: recombinant; tags: N-terminal GST; dsDNA, one strand shown
# Chain of ETV5 (P41161 whole entry): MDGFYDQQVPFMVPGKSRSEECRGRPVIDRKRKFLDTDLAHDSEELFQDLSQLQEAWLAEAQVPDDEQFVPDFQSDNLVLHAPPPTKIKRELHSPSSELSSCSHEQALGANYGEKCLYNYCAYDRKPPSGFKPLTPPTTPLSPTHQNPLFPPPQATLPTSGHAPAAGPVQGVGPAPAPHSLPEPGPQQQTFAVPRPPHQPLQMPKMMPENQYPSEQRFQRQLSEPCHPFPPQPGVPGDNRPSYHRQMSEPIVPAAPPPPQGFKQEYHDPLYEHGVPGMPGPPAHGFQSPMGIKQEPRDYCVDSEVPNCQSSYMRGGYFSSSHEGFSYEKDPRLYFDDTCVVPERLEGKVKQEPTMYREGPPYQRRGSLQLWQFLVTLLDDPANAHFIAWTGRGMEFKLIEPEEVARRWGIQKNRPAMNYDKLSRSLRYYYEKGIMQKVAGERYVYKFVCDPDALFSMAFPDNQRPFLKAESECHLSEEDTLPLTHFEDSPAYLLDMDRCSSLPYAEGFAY
# How it was run: as §1
# HSF1 = HSF1 (Homo sapiens, UniProt Q00613 1-529); conditions: protein: recombinant; tags: N-terminal GST; chain copies: 3; dsDNA, one strand shown
# Chain of HSF1 (Q00613 whole entry): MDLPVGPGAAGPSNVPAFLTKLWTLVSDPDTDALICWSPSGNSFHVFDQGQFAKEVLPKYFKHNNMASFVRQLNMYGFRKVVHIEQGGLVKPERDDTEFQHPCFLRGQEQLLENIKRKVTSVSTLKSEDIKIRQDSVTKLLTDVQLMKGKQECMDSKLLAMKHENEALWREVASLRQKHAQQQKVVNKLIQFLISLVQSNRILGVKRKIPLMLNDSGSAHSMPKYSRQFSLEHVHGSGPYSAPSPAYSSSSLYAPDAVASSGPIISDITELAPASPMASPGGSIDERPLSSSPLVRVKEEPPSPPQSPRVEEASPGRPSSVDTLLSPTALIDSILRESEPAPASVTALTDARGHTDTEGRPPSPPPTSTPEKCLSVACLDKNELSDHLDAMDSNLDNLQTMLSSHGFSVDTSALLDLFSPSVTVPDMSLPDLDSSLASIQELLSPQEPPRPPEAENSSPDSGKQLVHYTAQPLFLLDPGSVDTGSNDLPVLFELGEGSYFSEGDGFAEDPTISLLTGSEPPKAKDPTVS
# How it was run: as §1
# SPIC = molecular target: T2, SPIC (Homo sapiens, UniProt Q8N5J4 1-248); conditions: protein: recombinant; tags: N-terminal GST; dsDNA, one strand shown
# T2 sequence: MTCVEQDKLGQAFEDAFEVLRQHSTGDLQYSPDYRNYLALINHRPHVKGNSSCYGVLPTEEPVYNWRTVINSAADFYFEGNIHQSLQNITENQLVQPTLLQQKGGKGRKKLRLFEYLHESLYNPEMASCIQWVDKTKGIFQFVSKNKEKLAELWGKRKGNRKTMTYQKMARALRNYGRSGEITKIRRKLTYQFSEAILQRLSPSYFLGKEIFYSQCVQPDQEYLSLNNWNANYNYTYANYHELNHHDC
# How it was run: as §1
# ELF4 = ELF4 (Homo sapiens, UniProt Q99607 1-663); conditions: protein: recombinant; tags: N-terminal GST; dsDNA, one strand shown
# Chain of ELF4 (Q99607 whole entry): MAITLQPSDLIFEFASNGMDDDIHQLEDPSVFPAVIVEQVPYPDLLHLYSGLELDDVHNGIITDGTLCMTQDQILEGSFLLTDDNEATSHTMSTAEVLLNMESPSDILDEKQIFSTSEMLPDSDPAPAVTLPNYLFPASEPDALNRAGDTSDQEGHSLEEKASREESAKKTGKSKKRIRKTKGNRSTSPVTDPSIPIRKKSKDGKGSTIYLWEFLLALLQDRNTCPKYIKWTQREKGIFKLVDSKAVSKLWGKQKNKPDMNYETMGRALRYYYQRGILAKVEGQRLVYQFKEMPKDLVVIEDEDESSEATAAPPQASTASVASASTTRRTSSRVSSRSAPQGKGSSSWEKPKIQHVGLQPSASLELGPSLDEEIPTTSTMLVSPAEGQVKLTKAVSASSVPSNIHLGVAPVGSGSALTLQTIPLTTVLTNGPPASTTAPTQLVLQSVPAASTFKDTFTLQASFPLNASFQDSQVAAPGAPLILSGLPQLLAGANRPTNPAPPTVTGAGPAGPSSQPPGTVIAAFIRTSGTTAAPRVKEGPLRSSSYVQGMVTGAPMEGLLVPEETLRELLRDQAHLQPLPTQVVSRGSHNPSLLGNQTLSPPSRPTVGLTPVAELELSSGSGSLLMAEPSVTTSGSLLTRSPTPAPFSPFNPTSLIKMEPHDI
# How it was run: as §1
# ELK4 = molecular target: T3, ELK4 (Homo sapiens, UniProt P28324-2 1-405); conditions: protein: recombinant; tags: N-terminal GST; dsDNA, one strand shown
# T3 sequence: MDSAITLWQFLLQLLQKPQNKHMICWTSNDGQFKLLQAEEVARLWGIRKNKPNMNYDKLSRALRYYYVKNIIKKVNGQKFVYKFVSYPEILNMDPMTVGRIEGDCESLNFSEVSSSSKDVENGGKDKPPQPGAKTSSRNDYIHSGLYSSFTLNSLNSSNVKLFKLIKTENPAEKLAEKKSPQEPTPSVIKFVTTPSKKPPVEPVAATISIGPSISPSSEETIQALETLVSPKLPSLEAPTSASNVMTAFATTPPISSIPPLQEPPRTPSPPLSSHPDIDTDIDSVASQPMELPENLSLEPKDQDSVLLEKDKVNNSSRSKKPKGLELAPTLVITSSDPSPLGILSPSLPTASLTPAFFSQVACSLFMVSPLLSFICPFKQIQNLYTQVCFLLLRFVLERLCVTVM
# How it was run: as §1
# ETV2 = molecular target: T4, ETV2 (Homo sapiens, UniProt O00321 1-342); conditions: protein: recombinant; tags: N-terminal GST; dsDNA, one strand shown
# T4 sequence: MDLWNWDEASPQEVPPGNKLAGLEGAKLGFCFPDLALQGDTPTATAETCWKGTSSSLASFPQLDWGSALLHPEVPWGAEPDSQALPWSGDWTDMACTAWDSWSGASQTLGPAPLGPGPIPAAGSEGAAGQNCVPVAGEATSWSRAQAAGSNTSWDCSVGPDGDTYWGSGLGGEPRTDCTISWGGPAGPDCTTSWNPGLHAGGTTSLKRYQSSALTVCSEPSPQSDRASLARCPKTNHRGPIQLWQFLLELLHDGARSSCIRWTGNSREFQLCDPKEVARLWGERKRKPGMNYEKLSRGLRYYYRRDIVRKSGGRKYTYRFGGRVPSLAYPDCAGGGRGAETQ
# How it was run: as §1
# ELF3 = molecular target: T5, ELF3 (Homo sapiens, UniProt P78545 1-371); conditions: protein: recombinant; tags: N-terminal GST; dsDNA, one strand shown
# T5 sequence: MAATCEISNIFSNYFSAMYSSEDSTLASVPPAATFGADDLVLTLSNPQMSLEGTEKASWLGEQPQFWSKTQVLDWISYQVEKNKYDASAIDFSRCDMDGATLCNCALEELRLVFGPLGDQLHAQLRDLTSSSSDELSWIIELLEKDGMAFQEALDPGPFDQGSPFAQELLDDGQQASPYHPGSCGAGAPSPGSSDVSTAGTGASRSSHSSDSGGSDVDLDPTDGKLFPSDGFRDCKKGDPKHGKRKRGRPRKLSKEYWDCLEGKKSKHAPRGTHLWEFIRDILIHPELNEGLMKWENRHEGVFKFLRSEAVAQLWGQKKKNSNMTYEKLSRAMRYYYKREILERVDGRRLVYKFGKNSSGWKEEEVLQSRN
# How it was run: as §1
# CRX = CRX (Homo sapiens, UniProt O43186 1-299); conditions: protein: recombinant; tags: N-terminal GST; dsDNA, one strand shown
# Chain of CRX (O43186 whole entry): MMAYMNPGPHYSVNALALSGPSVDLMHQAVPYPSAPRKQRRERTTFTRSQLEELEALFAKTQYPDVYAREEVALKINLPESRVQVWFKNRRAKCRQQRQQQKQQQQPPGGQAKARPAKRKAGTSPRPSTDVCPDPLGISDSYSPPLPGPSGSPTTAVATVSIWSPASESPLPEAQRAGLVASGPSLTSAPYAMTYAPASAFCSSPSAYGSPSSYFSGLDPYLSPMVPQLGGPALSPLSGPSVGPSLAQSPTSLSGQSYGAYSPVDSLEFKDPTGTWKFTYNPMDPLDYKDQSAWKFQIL
# How it was run: as §1
# ETV1 = ETV1 (Homo sapiens, UniProt P50549 1-477); conditions: protein: recombinant; tags: N-terminal GST; dsDNA, one strand shown
# Chain of ETV1 (P50549 whole entry): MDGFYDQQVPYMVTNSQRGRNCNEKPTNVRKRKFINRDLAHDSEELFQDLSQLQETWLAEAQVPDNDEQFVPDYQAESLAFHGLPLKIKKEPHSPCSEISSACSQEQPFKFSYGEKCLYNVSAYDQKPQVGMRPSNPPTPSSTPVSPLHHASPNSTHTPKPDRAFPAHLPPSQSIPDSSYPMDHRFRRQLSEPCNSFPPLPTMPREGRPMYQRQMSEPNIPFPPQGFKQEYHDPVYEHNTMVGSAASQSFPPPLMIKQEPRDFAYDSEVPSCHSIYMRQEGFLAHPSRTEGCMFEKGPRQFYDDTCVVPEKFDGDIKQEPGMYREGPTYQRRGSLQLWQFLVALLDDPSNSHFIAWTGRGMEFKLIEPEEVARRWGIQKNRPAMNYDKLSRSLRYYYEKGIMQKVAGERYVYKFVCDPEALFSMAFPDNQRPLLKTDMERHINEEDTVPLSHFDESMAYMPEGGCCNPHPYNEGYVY
# How it was run: as §1
# ERF = molecular target: T6, ERF (Homo sapiens, UniProt P50548 1-548); conditions: protein: recombinant; tags: N-terminal GST; dsDNA, one strand shown
# T6 sequence: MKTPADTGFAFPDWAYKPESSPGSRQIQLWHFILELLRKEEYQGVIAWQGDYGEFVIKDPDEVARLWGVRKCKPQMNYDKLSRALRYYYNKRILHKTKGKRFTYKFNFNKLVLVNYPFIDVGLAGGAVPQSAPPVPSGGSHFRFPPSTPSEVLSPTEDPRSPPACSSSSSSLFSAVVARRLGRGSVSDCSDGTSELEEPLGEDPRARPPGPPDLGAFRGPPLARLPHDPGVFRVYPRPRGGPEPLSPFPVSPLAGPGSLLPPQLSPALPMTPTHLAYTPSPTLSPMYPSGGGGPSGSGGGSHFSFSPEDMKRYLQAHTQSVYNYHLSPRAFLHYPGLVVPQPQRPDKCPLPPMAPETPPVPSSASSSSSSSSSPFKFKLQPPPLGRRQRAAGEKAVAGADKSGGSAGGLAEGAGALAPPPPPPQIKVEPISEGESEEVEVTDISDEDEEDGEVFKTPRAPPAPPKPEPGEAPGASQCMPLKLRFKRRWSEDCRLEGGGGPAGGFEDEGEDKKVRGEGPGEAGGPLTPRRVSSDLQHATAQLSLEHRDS
# How it was run: as §1
# ETV3L = molecular target: T7, ETV3L (Homo sapiens, UniProt Q6ZN32 1-361); conditions: protein: recombinant; tags: N-terminal GST; dsDNA, one strand shown
# T7 sequence: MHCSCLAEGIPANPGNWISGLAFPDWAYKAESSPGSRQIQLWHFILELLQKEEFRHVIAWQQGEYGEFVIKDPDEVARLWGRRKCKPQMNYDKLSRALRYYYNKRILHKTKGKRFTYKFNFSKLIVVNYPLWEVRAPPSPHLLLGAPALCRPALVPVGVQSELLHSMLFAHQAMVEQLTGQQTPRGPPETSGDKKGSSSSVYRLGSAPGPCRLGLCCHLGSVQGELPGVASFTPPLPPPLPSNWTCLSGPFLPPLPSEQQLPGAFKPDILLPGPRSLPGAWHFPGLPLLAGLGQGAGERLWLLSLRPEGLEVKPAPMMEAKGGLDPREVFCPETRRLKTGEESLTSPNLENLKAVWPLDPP
# How it was run: as §1
# ETS2 = molecular target: T8, ETS2 (Homo sapiens, UniProt P15036 1-469); conditions: protein: recombinant; tags: N-terminal GST; dsDNA, one strand shown
# T8 sequence: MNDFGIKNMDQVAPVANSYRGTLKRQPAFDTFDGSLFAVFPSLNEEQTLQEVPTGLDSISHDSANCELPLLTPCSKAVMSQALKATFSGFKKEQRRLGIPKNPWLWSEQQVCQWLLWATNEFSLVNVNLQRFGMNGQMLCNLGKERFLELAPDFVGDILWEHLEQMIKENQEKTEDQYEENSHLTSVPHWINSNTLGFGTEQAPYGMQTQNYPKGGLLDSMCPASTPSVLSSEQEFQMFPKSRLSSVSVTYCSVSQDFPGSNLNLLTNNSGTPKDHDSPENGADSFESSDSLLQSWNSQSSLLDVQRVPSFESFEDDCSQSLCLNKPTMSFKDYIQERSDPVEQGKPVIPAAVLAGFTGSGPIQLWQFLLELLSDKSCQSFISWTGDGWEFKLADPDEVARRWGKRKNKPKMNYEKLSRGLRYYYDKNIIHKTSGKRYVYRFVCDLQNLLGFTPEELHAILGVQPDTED
# How it was run: as §1
# SPDEF = molecular target: T9, SPDEF (Homo sapiens, UniProt O95238 1-335); conditions: protein: recombinant; tags: N-terminal GST; dsDNA, one strand shown
# T9 sequence: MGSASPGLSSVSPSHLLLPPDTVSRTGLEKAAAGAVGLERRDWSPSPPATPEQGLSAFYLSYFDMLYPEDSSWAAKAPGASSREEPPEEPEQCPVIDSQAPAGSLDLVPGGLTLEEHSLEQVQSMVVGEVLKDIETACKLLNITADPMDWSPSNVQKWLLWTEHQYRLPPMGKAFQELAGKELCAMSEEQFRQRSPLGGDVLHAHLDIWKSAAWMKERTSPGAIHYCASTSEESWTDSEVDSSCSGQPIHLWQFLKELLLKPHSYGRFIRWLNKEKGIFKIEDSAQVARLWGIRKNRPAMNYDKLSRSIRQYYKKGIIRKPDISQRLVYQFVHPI
# How it was run: as §1
# ETV7 = molecular target: T10, ETV7 (Homo sapiens, UniProt Q9Y603 1-341); conditions: protein: recombinant; tags: N-terminal GST; dsDNA, one strand shown
# T10 sequence: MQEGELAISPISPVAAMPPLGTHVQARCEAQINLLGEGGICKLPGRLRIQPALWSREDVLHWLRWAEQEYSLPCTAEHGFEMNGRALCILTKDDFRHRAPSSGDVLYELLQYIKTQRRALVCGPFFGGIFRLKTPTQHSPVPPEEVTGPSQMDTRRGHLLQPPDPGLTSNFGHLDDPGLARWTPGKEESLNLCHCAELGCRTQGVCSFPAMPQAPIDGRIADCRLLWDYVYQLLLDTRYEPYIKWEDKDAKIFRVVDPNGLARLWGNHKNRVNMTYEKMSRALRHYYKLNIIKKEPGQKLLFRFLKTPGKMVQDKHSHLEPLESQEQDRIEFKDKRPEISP
# How it was run: as §1
# ELF5 = molecular target: T11, ELF5 (Homo sapiens, UniProt Q9UKW6-2 1-255); conditions: protein: recombinant; tags: N-terminal GST; dsDNA, one strand shown
# T11 sequence: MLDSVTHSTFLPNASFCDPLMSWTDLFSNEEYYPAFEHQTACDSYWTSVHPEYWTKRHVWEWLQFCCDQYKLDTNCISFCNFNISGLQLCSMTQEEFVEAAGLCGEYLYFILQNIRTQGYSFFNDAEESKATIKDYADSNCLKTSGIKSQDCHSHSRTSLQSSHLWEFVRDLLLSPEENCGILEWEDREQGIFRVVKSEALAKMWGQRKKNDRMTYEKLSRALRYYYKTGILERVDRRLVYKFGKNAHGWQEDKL
# How it was run: as §1
# ETV3 = molecular target: T12, ETV3 (Homo sapiens, UniProt P41162-2 1-143); conditions: protein: recombinant; tags: N-terminal GST; dsDNA, one strand shown
# T12 sequence: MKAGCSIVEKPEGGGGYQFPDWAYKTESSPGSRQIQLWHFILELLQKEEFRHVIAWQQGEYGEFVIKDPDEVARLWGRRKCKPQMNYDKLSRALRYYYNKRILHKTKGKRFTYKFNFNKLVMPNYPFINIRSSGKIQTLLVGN
# How it was run: as §1
# ETV6 = ETV6 (Homo sapiens, UniProt P41212 1-452); conditions: protein: recombinant; tags: N-terminal GST; dsDNA, one strand shown
# Chain of ETV6 (P41212 whole entry): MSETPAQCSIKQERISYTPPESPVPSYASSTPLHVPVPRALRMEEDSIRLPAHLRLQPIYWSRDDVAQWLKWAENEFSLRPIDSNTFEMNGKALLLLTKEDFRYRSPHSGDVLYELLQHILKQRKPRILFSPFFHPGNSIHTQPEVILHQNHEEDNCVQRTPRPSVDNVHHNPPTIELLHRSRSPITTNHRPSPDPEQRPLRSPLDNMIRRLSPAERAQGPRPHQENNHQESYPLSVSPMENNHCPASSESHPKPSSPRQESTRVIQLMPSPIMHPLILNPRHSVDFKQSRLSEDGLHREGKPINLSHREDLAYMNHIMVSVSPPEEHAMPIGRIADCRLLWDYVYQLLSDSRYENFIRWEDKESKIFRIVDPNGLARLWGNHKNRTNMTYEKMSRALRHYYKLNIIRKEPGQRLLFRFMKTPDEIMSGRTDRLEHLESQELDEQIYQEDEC
# How it was run: as §1
sequence,measurement,setting,value
ATGGCA,binding signal,FEV,"1.44 fold enrichment (6-mer frequency, TF over GST control)"
same,binding signal,ETV5,"1.28 fold enrichment (6-mer frequency, TF over GST control)"
same,binding signal,HSF1,"1.1 fold enrichment (6-mer frequency, TF over GST control)"
same,binding signal,SPIC,"1.21 fold enrichment (6-mer frequency, TF over GST control)"
same,binding signal,ELF4,"1.2 fold enrichment (6-mer frequency, TF over GST control)"
same,binding signal,ELK4,"1.15 fold enrichment (6-mer frequency, TF over GST control)"
same,binding signal,ETV2,"1.31 fold enrichment (6-mer frequency, TF over GST control)"
same,binding signal,ELF3,"1.28 fold enrichment (6-mer frequency, TF over GST control)"
same,binding signal,CRX,"1.11 fold enrichment (6-mer frequency, TF over GST control)"
same,binding signal,ETV1,"1.27 fold enrichment (6-mer frequency, TF over GST control)"
same,binding signal,ERF,"1.23 fold enrichment (6-mer frequency, TF over GST control)"
same,binding signal,ETV3L,"1.2 fold enrichment (6-mer frequency, TF over GST control)"
same,binding signal,ETS2,"1.15 fold enrichment (6-mer frequency, TF over GST control)"
same,binding signal,SPDEF,"1.1 fold enrichment (6-mer frequency, TF over GST control)"
same,binding signal,ETV7,"1.24 fold enrichment (6-mer frequency, TF over GST control)"
same,binding signal,ELF5,"1.26 fold enrichment (6-mer frequency, TF over GST control)"
same,binding signal,ETV3,"1.3 fold enrichment (6-mer frequency, TF over GST control)"
same,binding signal,ETV6,"1.28 fold enrichment (6-mer frequency, TF over GST control)"
